Hit rate of the full screen: of about 360,000 compounds, about 2,300 (0.64%) were called active. What follows is part of a selection rich in actives, with near analogues and random picks from the rest. Unmarked numbers belong to inactive results.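 The calls were made as follows: active = compounds giving at least 50% protection of heart cells from peroxide-induced death in the single-dose screen, raw or plate-pattern-corrected value; inactive = the rest.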
experiment: H9c2 cardiomyocyte survival under peroxide injury – uHTS, H9c2 cells, ATPLite luminescence, primary screen (AID 588492); conditions: H9c2 cardiomyocytes, 2 h, at 20 µM, active compounds read high;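 also: 0% = DMSO wells with peroxide and 100% = DMSO wells without peroxide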

Row | SMILES | protection from H2O2 cell death
1 | CC(Oc1ccc(Cl)cc1)C(=O)OCC(=O)Nc1ncc(Cl)cc1Cl (centres undefined) | 7.1%
2 | O=C(NN=Cc1ccccc1O)C(=O)NN=Cc1ccccc1O | 53.6% (active)
3 | CCOC(=O)c1cnc2nc(SCc3ccccc3Cl)[nH]n2c1=O | -2.4%
4 | Cc1ccc2sc(NNC(=O)c3ccc4c(c3)OCCO4)nc2c1C | 81.8% (active)
5 | COc1ccc([C@H]2N[C@]3(CCCN(CC4CCCCC4)C3=O)[C@H]3C(=O)N(C)C(=O)[C@@H]23)cc1 | 5.5%
6 | Nc1ccc2nc3c(=O)[nH]c(=S)[nH]c3nc2c1 | -6.1%
7 | CCOc1cccc(-c2nn3c(-c4ccccn4)nnc3s2)c1 | 68% (active)
8 | O=C1OC[C@@H]2CCCN2C(=O)[C@H](CC(=O)N(CCO)Cc2ccccc2)C/C=C\CC[C@@H]1Cc1ccc(F)cc1 | 2.9%
9 | O=C(COC(=O)Cn1[nH]c(=O)c2ccccc2c1=O)Nc1ncc(Cl)cc1Cl | 79.9% (active)
10 | CCOn1c(=O)c(=O)n(O)c2ccccc21 | 3.3%
11 | CCOC(=O)c1nc(Nc2ccc(C(=O)OC)cc2)c2ccccc2n1 | 50.6% (active)
12 | COc1ccc(-c2nn3c(-c4ccccc4)nnc3s2)cc1OC | 63.1% (active)
13 | CCOC12CC(C)(C)CC(C)(CC3=C1C(=O)CC(C)(C)C3)C2 (centres undefined) | -0.9%
14 | CNc1nnc(-c2ccco2)s1 | 3.7%
15 | COC(=O)NNC(=O)C1CCC(C)CC1 (centres undefined) | -10%
16 | CCN1C(=O)[C@@H]2[C@@H]3CN(S(=O)(=O)c4ccccc4C)[C@@H](c4ccc(Cl)cc4)[C@@H]3C(=O)C[C@@H]2C1=O | 8.3%
17 | O=C(COC(=O)Cn1cnc2ccccc21)Nc1cccc2c1C(=O)c1ccccc1C2=O | 59.5% (active)
18 | COc1ccc(/C=C2/S/C(=N/N=C3\CC4CCC3(C)C4(C)C)NC2=O)cc1 (centres undefined) | -7.9%
19 | O=C(Nc1ccccc1)c1cc2ccccc2[nH]1 | 3.8%
20 | Cc1ccc([N+](=O)[O-])c(OCCCNCC(C)O)c1 (centres undefined) | 0.6%
21 | O=C(CN1CCN(S(=O)(=O)c2cc(Cl)ccc2Cl)CC1)c1ccc(O)c(O)c1 | 55.1% (active)

Row | SMILES | protection from H2O2 cell death
22 | COc1cccc(-c2nnc(NC(=O)c3ccc(S(=O)(=O)N(CC(C)C)CC(C)C)cc3)o2)c1 | 56.4% (active)
23 | COc1ccc(S(=O)(=O)N2CCN(c3cnccn3)CC2)cc1 | -1.4%
24 | Cc1nc(C)c(-c2nnc(-c3cccc(S(=O)(=O)N(C)C)c3)o2)cc1C(=O)NN | -1.4%
25 | Cc1c(C(=O)O)nnn1-c1nonc1N | 3.3%
26 | COc1ccc(S(=O)(=O)N2CCN(C(=S)NCC3CCCO3)CC2)cc1OC (centres undefined) | -4.4%
27 | O=C1NC[C@@H](c2ccccc2)OC(=O)[C@H](Cc2ccc(F)cc2)CC/C=C/C[C@H]1CC(=O)N(CCO)Cc1ccccc1 | 61.8% (active)
28 | CCc1ccc(/C=N/NC(=O)c2nnn(-c3nonc3N)c2CN2CCc3ccccc32)cc1 | -2.2%
29 | COC(=O)C1=C(C)NC2=C(C(=O)c3ccccc32)C1c1ccc(-c2ccc(C(=O)O)cc2)o1 (centres undefined) | 60.9% (active)
30 | Cc1ccccc1Cn1c(C)c(C(=O)NCc2cccc(C(F)(F)F)c2)sc1=O | -2.6%
31 | Cc1ccc2nc(-c3ccc(NC(=O)c4cccnc4)cc3)oc2c1 | 48.1%
32 | COc1ccc(S(=O)(=O)NCCc2cc3ccc(C)c(C)c3[nH]c2=O)cc1 | -9.7%
33 | CCC(=O)Oc1cccc(C(=O)Nc2ccc(-c3nnc(-c4ccco4)o3)cc2)c1 | 77.3% (active)
34 | CC1(C)OC(=O)C2=C(CC(c3ccccc3)OC2CCc2ccccc2)O1 (centres undefined) | -19.2%
35 | [2H]C(CCOS(N)(=O)=O)c1ccccc1 (centres undefined) | 3%
36 | COc1ccc(S(=O)(=O)N2CCCCCC2)cc1NC(=O)Cc1ccc(OC)c(OC)c1 | 4%
37 | CN(C)CCN1CCN(c2cc(-c3cccc(Cl)c3)nc3ccnn23)CC1 | 19.8%
38 | CC(C)(C)OC(=O)C[C@@H]1C/C=C\C[C@@H](CC(=O)N(CCO)Cc2ccccc2)C(=O)N[C@H](Cc2ccccc2)COC1=O | 14.2%
39 | Cc1ccc(-c2ccc(/C=N/NC(=O)CN3CCOCC3)o2)cc1[N+](=O)[O-] | 7.6%
40 | CN(C)S(=O)(=O)c1ccc(NC(=O)COC(=O)c2n[nH]c3ccccc23)cc1 | -11.7%
41 | CCOC(=O)CNC(=O)CSc1ccc2nnc(-c3cccnc3)n2n1 | -2.8%
42 | Cc1ccc(NC(=O)Cn2cccc2C2=NC(c3ccccc3)CO2)c(C)c1 (centres undefined) | -6.9%

Row | SMILES | protection from H2O2 cell death
43 | O=C(CCN1CCCCC1)Nc1ccc(F)c(F)c1 | 0.6%
44 | CCOc1cc2c(Cl)ncnc2c(OCC)c1OCC | 0.8%
45 | CC(C)(C)OC(=O)C[C@@H]1C/C=C\C[C@@H](CC(=O)N[C@H](CO)Cc2ccccc2)C(=O)NC[C@@H](c2ccccc2)OC1=O | 51.6% (active)
46 | Cn1c2c(c(=O)n(C)c1=O)C1c3ccccc3OCC1C(C)(C)O2 (centres undefined) | 11%
47 | Cc1c(C(=O)Nc2ccccc2Cl)oc2ccc(S(=O)(=O)N3CCC4(CC3)OCCO4)cc12 | 0.9%
48 | O=[N+]([O-])c1cc(Cl)cc(/C=N/NC(=S)Nc2cc(S(=O)(=O)N3CCOCC3)ccc2Cl)c1O | -20.3%
49 | O=C(OC1CCOC1=O)c1ccc(-c2nc3ccccc3s2)s1 (centres undefined) | -18.2%
50 | CCC(C)(C)NC(=O)C(c1cccc(OC)c1OC)N(CC(C)C)C(=O)CCC(=O)Nc1cc(C)on1 (centres undefined) | 1.2%
51 | COC(=O)c1ccc2nc(-c3ccc(Cl)cc3)c(Cc3cccc(F)c3)n2c1 | -2.7%
52 | COc1ccc(CCNC(=O)CCn2c(=O)c3ccccc3n(CC(=O)NCC3CCCO3)c2=O)cc1OC (centres undefined) | 7.8%
53 | S=c1ccc2ccccc2[nH]1 | 4.8%
54 | Cc1c(Cl)c([N+](=O)[O-])nn1Cc1ccc(C(=O)N/N=C\c2cc(Cl)ccc2O)o1 | 67.5% (active)
55 | CCCCC(=O)NC(c1ccc(OC)c(OC)c1)c1ccc2cccnc2c1O (centres undefined) | 36.9%
56 | N#Cc1ccsc1NC(=O)CN1CCN(S(=O)(=O)c2cc(Cl)ccc2Cl)CC1 | 8.3%
57 | C[C@H]1Cn2cnc(C(=O)N[C@H](C)c3ccccc3)c2C(=O)N1 | 7.3%
58 | C=CCn1c(-c2ccc(Cl)cc2)ccc(C#N)c1=O | -10%
59 | COc1ccc(NC(=O)c2cc3nc(-c4ccccc4)cc(C)n3n2)cc1OC | 36.7%
60 | N#Cc1ccccc1NC(=O)c1cccc(COc2ccc(Cl)cc2Cl)c1 | -3.6%
61 | Cc1ccc(OCCNC(=O)CCNS(=O)(=O)c2ccc(Br)cc2)cc1 | -2.6%
62 | O=C(Oc1cccc(N2C(=O)C3C4c5ccccc5C(c5ccccc54)C3C2=O)c1)c1ccco1 (centres undefined) | -6.6%
63 | Cc1ccc(C(=O)N(CC(=O)NC2CCCC2)c2ccc(F)cc2)s1 | -2.3%

Row | SMILES | protection from H2O2 cell death
64 | Cc1ccc(S(=O)(=O)N(C)C)cc1NC(=O)CN1c2cccc3cccc(c23)S1(=O)=O | 3.5%
65 | COc1ccc(-c2[nH]ncc2/C=N/NC(=O)c2cc(Br)ccc2O)c(OC)c1 | 3.5%
66 | CCN(CC(=O)NC(=O)NCc1ccccc1)Cc1nc2ccccc2c(=O)[nH]1 | 7.1%
67 | Cn1c(C(=O)N2CCC(C(N)=O)CC2)cc2c(=O)n(C)c3ccccc3c21 | 1.2%
68 | N#CC1(NC(=O)COC(=O)Cc2n[nH]c(=O)c3ccccc23)CCCCC1 | 30.9%
69 | COc1cc(CO)c(C2(CO)CCCC2)cc1OC | 2.5%
70 | CCCCC(=O)Nc1cc(C)c2c(=O)oc3ccccc3c2n1 | 77.7% (active)
71 | C/C(=N\NC(=O)c1cccc([N+](=O)[O-])c1)c1cccnc1 | 9.5%
72 | CCOC(=O)N1CCN(Cc2oc(CO)cc(=O)c2O)CC1 | 13%
73 | Cc1nc(N2CCOCC2)c2c(C)c(C(=O)Nc3ccc(C(F)(F)F)cc3)sc2n1 | -3.8%
74 | N=c1ccn(CC(=O)NC(N)=O)c2ccccc12 | 4.5%
75 | CCOc1cc(NS(=O)(=O)c2ccc(OC)cc2)c(OCC)cc1NC(C)=O | -4%
76 | CCOC(=O)c1ccc(NC(=O)c2nc[nH]c2C(=O)NCc2ccccc2)cc1 | 21.8%
77 | COc1ccc2[nH]c(=O)c(CN(CC3CCCO3)C(=O)Nc3ccccc3)cc2c1 (centres undefined) | 11.7%
78 | CC(C)C1N=C2c3ccccc3N=C(SCC(=O)c3ccc(O)c(O)c3)N2C1=O (centres undefined) | 96.8% (active)
79 | CCc1cccc(CC)c1N1C(=O)CC(Sc2ccccc2N)C1=O (centres undefined) | -0.9%
80 | CCCc1c(C)nc2scc(-c3ccc(Cl)cc3)n2c1=O | -0.2%
81 | COc1ccc(-c2nc3ccccc3n2CCC(C)C)cc1OC | 6.5%
82 | C[C@H](NC(=O)c1nc[nH]c1C(=O)NCC(=O)OC(C)(C)C)C(=O)OCc1ccccc1 | 41.9%
83 | CCNC(=O)C1(C)CCCN(Cc2noc(-c3ccccc3OC)n2)C1 (centres undefined) | -1.9%
84 | Cc1ccc(/C=N/NC(=O)C2=NNC(c3ccccc3)(c3ccccc3)C2)c(O)c1 | 60.3% (active)

— PubChem BioAssay AID588492 (Sanford-Burnham Center for Chemical Genomics, 2011)
